# Compound activity (PubChem BioAssay)
# The list is not random: actives were taken first. Their share in the collection is about 15%.
# DT40 TDP1 CPT = DT40-hTDP1 cell growth loss with CPT; chicken DT40 Tdp1-/-;hTDP1 cells + 20 nM CPT, ATP luminescence, 48 h; Potency, µM (series often up to 46.2 µM), for the others: at the top dose activity change, negative = growth inhibition, most hits filed as inhibitors; hit rate 12% among 420,000; also: nearly all actives have a fitted effect of over 55% in size
#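 Chicken DT40 Tdp1-/- cells complemented with human TDP1, 400 cells/well, exposed to compounds plus 20 nM camptothecin for at least 48 h at 37 C; viability read as ATP content by CellTiter-Glo luminescence.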
# TDP1 cell noCPT = qHTS for Inhibitors of human tyrosyl-DNA phosphodiesterase 1 (TDP1): qHTS in cells in absence of CPT | Potency, µM (titrated, usually from 46.2 µM), for inactives: at the highest dose activity change, negative = growth inhibition, most hits filed as inhibitors | AID 686978, 2013 | hit rate 15% among 420,000 | DT40 Tdp1-/- hTDP1 cells, no CPT, ATP luminescence, 48 h; also: nearly all actives have a fitted effect of over 55% in size
#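 Compound effects on proliferation are scored in DT40 Tdp1-/-;hTDP1 cells in the absence of CPT. ATP levels (CellTiter-Glo luminescence) are recorded after a ≥48 hr, 37 °C incubation.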
# 12-LOX inh = blocks human arachidonate 12S-lipoxygenase; purified 12hLO, xylenol orange hydroperoxide absorbance; Potency, µM (doses to about 108 µM), for the others: top-dose activity change, negative = inhibition, most hits filed as inhibitors; hit rate 1.1% among 580,000; AID 1671190
# Target sequence (P18054 whole entry, looked up): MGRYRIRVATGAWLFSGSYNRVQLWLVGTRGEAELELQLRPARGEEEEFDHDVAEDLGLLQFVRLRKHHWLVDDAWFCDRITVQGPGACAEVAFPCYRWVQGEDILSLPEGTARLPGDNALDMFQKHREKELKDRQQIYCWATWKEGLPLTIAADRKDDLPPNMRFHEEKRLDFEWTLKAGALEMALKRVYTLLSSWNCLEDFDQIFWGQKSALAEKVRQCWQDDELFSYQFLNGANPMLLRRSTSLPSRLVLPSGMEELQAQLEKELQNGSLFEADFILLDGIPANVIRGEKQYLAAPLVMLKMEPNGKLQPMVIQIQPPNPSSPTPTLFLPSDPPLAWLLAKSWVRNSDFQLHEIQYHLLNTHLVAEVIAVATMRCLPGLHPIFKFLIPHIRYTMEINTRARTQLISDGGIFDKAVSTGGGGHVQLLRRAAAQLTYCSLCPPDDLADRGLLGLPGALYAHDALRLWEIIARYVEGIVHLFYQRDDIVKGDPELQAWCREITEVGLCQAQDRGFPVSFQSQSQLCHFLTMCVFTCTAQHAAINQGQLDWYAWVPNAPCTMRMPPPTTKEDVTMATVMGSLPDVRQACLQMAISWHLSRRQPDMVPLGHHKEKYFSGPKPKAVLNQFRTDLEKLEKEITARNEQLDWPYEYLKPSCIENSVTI
#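 Purified human 12hLO (150 nM final) in 25 mM Hepes, 0.01% Triton X-100, pH 7.0 was preincubated 15 min at room temperature with compound. Then 40 uM arachidonic acid was added, 30 min. Hydroperoxide was read by Fe-XO absorbance ratio 573/405 nm.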
# ELG1 repair inh = blocks ELG1-dependent DNA repair in HEK293T cells; AID 504467; Potency, µM (doses to about 46.1 µM), for inactives: at the highest dose activity change, negative = inhibition, usual class: inhibitors; hit rate 2.3% among 330,000; HEK293T ELG1-luciferase reporter, luminescence, 16 h; DNA damage induced by 5-fluorouridine; also: nearly all actives have a fitted effect of over 55% in size
#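 Reporter activity after DNA damage by 5-fluorouridine is monitored. Compound-treated cells incubate 16 hr at 37 °C, then ONE-Glo is added for 30 min before luminescence reading.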
# VP16 counter = counter-screen for ROR gamma inhibitors: Gal4-VP16 reporter; Drosophila S2 Gal4-VP16 UAS-luciferase, luminescence, 20 h; Potency, µM (highest dose often 53.6 µM), without a hit: at the top dose activity, negative = inhibition, hits mostly inhibitors; hit rate 3.5% among 310,000;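 also: Gal4-VP16 expression switched on by copper sulfate through the metallothionein promoter; nearly all actives have a fitted effect of over 50% in size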
# RORgamma inh = blocks mouse ROR gamma transcriptional activity; Drosophila S2 Gal4-RORgamma UAS-luciferase reporter, 20 h; Potency, µM (top dose mostly 53.6 µM), for the others: at the highest dose activity change, negative = inhibition, usual class: inhibitors; hit rate 5.4% among 310,000; AID 2551; also: nearly all actives have a fitted effect of over 60% in size
#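 In this cell-based reporter format, copper sulfate (700 uM final) drives Gal4–ROR gamma fusion expression from a metallothionein promoter in Drosophila Schneider cells; compounds preincubated 1 hr, reporter read after 20 hr at ambient temperature.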
# Starred values were filed as active, the others as inactive; i = inactive; ? = inconclusive; · = no result shown; [ ] = dose if it differs, or a comment. Calls follow the shape of the dose curve; as a rule, active = well fitted curve in the direction sought with a large enough effect; inconclusive = small, poorly fitted or top-dose-only effect, or another doubt; inactive = no such curve, though single readings can be large; an effect the other way counts as inactive or inconclusive. % is scaled to controls: 0 for no effect and ±100 for the full control effect; potency is read from the fitted curve at half-maximal effect.
SMILES,DT40 TDP1 CPT,TDP1 cell noCPT,12-LOX inh,ELG1 repair inh,VP16 counter,RORgamma inh
CN(C)CCNC(=O)C1Cc2c(-c3ccccc3Oc3ccccc3)ccnc2O1 (configuration not stated),29µM*,18µM*,-11%,·,·,·
CC(=O)c1ccc(N2CCC(c3cc(-c4ccc(Cl)cc4)n[nH]3)CC2)c([N+](=O)[O-])c1,7.3µM*,4.6µM*,·,?,?,-34%
O=C(N/N=C\c1ccco1)c1cncc(Br)c1,·,·,5%,-1%,?,?
N=c1sccn1CC(=O)Nc1cccc(S(=O)(=O)N2CCCCCC2)c1,?,21µM*,-14%,?,-1%,10%
CCCC#Cc1cnc2c(c1)C(=O)N([C@H](C)CO)C[C@@H](C)[C@H](CN(C)S(=O)(=O)c1cccc(OC)c1)O2,?,10µM*,?,·,·,·
c1ccc2cc(CN3CCN(Cc4c[nH]c5ccccc45)CC3)ccc2c1,·,·,1.8µM*,·,·,·
Cn1c2ccccc2c(=O)c2cc(C#CC3=CCCCC3)ccc21,7.3µM*,18µM*,-28%,?,·,·
Cc1ccccc1C1CC(c2cccs2)Nc2nnnn21 (configuration not stated),-7%,6.5µM*,-1%,17%,3%,11%
CCNC(=O)N(C1CC1)C1CCOC2(CCN(C(=O)Cc3ccccc3)CC2)C1 (configuration not stated),·,·,9%,·,·,·
Cc1nc2nc(SCC(=O)NCCc3ccc(Cl)cc3)nn2c(C)c1Cc1ccccc1Cl,?,?,-9%,·,·,·
O=C(CCCc1nc2ccccc2[nH]1)N1CCc2c(nc3cc(-c4ccccc4)[nH]n3c2=O)C1,·,·,30%,·,·,·
Cc1cc(NC(=O)CSc2nc(C(C)C)nc3ccccc23)no1,?,?,0%,15µM*,-23%,?
Cc1ccc(N=Cc2c(Cl)cccc2Cl)c(C)c1,·,·,28%,·,·,·
COc1ccc(-c2csc(N3CCC(c4ccccc4)C3)n2)cc1 (configuration not stated),-26%,?,-24%,?,-6%,11µM*
C[C@@H](C(=O)NCCF)[C@H]1C[C@]1(C)[C@H](NC(=O)OCc1ccccc1)c1ccccc1,·,·,·,·,1%,7%
COc1cc(F)ccc1-c1cc2c(nc1-c1ccccc1)nc(C(=O)NCCN(C)C)n2C,·,·,24%,·,·,·
Cc1ccc(-n2nnc(-c3nccs3)n2)cc1,-27%,?,-21%,?,5.6µM*,4µM*
COCCCNC(=S)N1CCN(c2ccc([N+](=O)[O-])cc2)CC1,16µM*,8.2µM*,-17%,?,-10%,?
COc1cccc(-c2csc(N3CCN(C(=S)Nc4ccccc4)CC3)n2)c1,?,?,19%,-7%,?,6.3µM*
C=CCn1c(=O)[nH]c2cc(C(=O)N3CCN(c4cc(C)ccc4C)CC3)ccc2c1=O,?,?,0%,-17%,?,-41%
COc1ccc(/C=C/C(=O)c2c(O)ccc3c(C)cc(=O)oc23)cc1,?,?,?,6%,?,-38%
NC(=O)c1ccc(C(=O)N2CCC(c3nc4cc(Cl)ccc4o3)CC2)cc1,·,·,-2%,·,·,·
